Compound activity from PubChem BioAssay.
A3A deaminase – inhibitors of human APOBEC3A DNA deaminase; P31941; recombinant A3A, FAM/TAMRA ssDNA deamination fluorescence; inhibition, % at 20 µM; 330,000 tested, 0.41% active; AID 493011;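 active = at least 40% inhibition at 20 µM here, with at most 30% in a related deaminase screen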
Target sequence (P31941 whole entry, looked up): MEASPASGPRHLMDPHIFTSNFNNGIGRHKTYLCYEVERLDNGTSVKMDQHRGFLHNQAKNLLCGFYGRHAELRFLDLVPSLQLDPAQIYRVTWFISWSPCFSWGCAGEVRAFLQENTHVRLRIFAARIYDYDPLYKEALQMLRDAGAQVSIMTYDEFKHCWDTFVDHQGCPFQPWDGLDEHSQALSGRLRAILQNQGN
APOBEC3G inh – blocks human APOBEC3G single-stranded DNA deamination; Q9HC16; recombinant A3G, ssDNA deamination FAM/TAMRA fluorescence; inhibition, % at 20 µM; 330,000 tested, 0.28% active; AID 493012;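 active = inhibition of at least 40% at 20 µM, with no more than 30% in the related APOBEC3A deaminase screen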
Target sequence (Q9HC16 whole entry, looked up): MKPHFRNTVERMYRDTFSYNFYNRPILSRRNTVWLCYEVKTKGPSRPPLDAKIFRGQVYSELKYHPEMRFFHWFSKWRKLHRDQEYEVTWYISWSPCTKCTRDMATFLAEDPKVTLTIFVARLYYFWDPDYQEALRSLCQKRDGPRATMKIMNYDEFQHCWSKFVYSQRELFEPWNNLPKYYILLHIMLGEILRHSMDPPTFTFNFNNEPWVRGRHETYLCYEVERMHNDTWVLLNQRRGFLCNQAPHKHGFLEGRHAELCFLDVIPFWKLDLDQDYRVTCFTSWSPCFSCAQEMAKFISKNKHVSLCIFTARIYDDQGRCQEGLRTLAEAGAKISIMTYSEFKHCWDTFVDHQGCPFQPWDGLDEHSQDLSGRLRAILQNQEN
NRP1-CendR mod – NRP-1/CendR interaction modulation; 360,000 tested, 0.85% active; inhibition, % at 25 µM; AID 602438; FAM-RPARPAR peptide binding to NRP-1, fluorescence polarization;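 active = inhibition or corrected inhibition above about 18%, plus a signal ratio from 0.5 to 1.5, limit read from the data, passing the limit was not always enough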
CR mimetic SO – lowers age-related superoxide in aged yeast cells. S. cerevisiae aged cells, superoxide DHE fluorescence; hits give low values. superoxide response (% of plate mean), % at 10 µM. 330,000 tested, 0.18% active. AID 2690;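 active = superoxide response under a set limit, about three screen SD below normal, cut at about 65% in these data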;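 note: yeast aged for seven days with compound at 30 °C before DHE staining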
ALR inh – blocks human ALR sulfhydryl oxidase activity | purified ALR, DTT oxidation, H2O2 HRP-luminol luminescence | inhibition, % (test concentration not listed) | 290,000 tested, 3.8% active;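 active = mean replicate inhibition above about 79%, with every replicate also reaching it, limit read from the data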
M18AAP inhibitor – blocks P. falciparum M18 aspartyl aminopeptidase | recombinant PfM18AAP, H-Glu-NHMec fluorogenic cleavage | inhibition, % at 7.35 µM | 290,000 tested, 1.2% active | AID 1822;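 active = inhibition above the campaign mean inhibition over all tested compounds plus 3 SD, cut at about 28% in these data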
Numbers stand for hits; n = inactive; x = no result shown. An excerpt weighted towards active compounds, which were near 5.2% of everything screened.

SMILES	A3A deaminase	APOBEC3G inh	NRP1-CendR mod	CR mimetic SO	ALR inh	M18AAP inhibitor
Cc1ccnn1CC(=O)N/N=C/c1c[nH]c2ccccc12	n	n	n	n	x	n
Cn1c(-c2ccccc2)n[nH]c1=S	n	n	n	n	93	n
O=c1oc2ccc(NS(=O)(=O)c3cccc4cccnc34)cc2s1	n	n	n	n	x	31.4
CC(=O)NCCNc1ccc([N+](=O)[O-])cn1	n	n	n	n	x	n
CC1(C)C2CCC(CN=C(N)CSS(=O)(=O)O)C1C2 (stereo not given)	x	x	n	x	x	x
CCOc1cc(C2C3=C(CCCC3=O)OC3=C2C(=O)CCC3)cc([N+](=O)[O-])c1O	n	n	26.2	n	n	n
O=C(NC(=S)Nc1cccc2cc(O)ccc12)c1ccco1	n	n	n	n	94.5	n
COC(=O)/C=C1\S/C(=N/NC(=O)c2ccccc2)NC1=O	n	n	n	n	x	n
COc1ccc(NC(=S)N(CCN2CCOCC2)Cc2ccccc2F)cc1	n	n	24	n	n	n
CCN1CCSc2ccc(C(=O)NCc3cccc(F)c3)cc21	n	n	n	n	99	n
CCCCOC(=O)c1ccc(NS(=O)(=O)c2cc(-c3nnnn3CC)ccc2OC)cc1	n	n	23	n	n	n
COC/C=C/C1=CC2=CC(=O)C(C)(OC(=O)c3cnc4ccccc4n3)C(=O)C2=CN1CC1CC1 (stereo not given)	n	n	29	n	n	x
COc1ccc(OC)c(/C=N/NC(=S)NCCc2ccccc2)c1	x	x	n	n	n	n
Nc1[nH]c2cc([N+](=O)[O-])ccc2c1-c1ccccn1	n	n	n	n	92	n
COc1ccc(S(=O)(=O)Nc2nnc(Cc3ccc(OC)c(OC)c3)s2)cc1	n	n	n	n	98	n
O=C(C1CCC(Cn2c(=S)[nH]c3ccccc3c2=O)CC1)N1CCOCC1 (stereo not given)	n	n	n	n	83	n
CC(=O)N1CCN(S(=O)(=O)c2cccc(C(=O)NNC(=O)Cn3ccc(C(F)(F)F)n3)c2)CC1	n	n	28	n	n	x
CN(C)c1ccc(NC(=O)CCCCCn2nnc3ccccc3c2=O)cc1	n	n	n	n	99	n
O=C(CCN1C(=O)/C(=C\c2ccco2)SC1=S)Nc1ccc(C(=O)O)c(O)c1	n	n	n	n	x	30
C=CC#CC[N+]1(CC#Cc2ccccc2)CCOCC1	x	x	21	x	x	n
CN(C)S(=O)(=O)c1ccc(-c2cn3ccccc3n2)cc1	n	n	n	n	99	n
O=C(CSc1nccc2ccccc12)N1CCN(c2ccccn2)CC1	n	n	n	n	98.3	n
C=CCn1cnc2c(NCc3ccccc3)ncnc21	n	n	n	n	x	n
Cc1ccc(-n2c(CCC(=O)O)ccc2-c2cccs2)cc1C	n	n	n	n	x	n
CCn1ncc(C2=NOC(C(=O)Nc3c(C)nn(Cc4ccc(F)cc4)c3C)C2)c1C (stereo not given)	n	n	n	n	n	n
SMILES	A3A deaminase	APOBEC3G inh	NRP1-CendR mod	CR mimetic SO	ALR inh	M18AAP inhibitor
COc1ccc(C2N(c3cc(C)on3)C(=O)C3CCCN32)cc1OC (stereo not given)	n	n	n	n	n	n
CC1(C)CC(=O)C2=C(C1)Nc1ccccc1NC2c1ccccc1F (stereo not given)	n	n	n	n	98	n
Cc1nc2nc(-c3ccccc3)nn2c(C)c1Cl	n	n	n	n	n	n
O=Cc1ccc(-c2ccccc2C(=O)O)o1	n	n	34.6	n	n	n
CCOC(=O)Cn1c(=NC(=O)C2COc3ccccc3O2)sc2cc(S(N)(=O)=O)ccc21 (stereo not given)	n	n	n	n	n	n
O=C1N/C(=N/O)S/C1=C/c1cccc([N+](=O)[O-])c1	n	n	n	n	n	n
COC(=O)/C(=C\c1ccc2c(c1)c1ccccc1n2C)NC(=O)c1ccccc1	n	n	n	n	n	n
C=CCOc1ccccc1CNc1ccc2[nH]c(=O)[nH]c2c1	n	n	n	n	99	n
COc1ccc(Cc2nnc(NS(=O)(=O)c3ccccc3)s2)cc1	n	n	n	n	n	n
COC(=O)[C@H](C)NC(=O)Nc1ccccc1F	n	n	n	n	n	n
Cc1ccc(-c2nc(CSCC(=O)NCC3CCCO3)c(C)o2)cc1 (stereo not given)	n	n	n	n	94.7	n
O=C(COC(=O)c1ccccn1)c1ccc([N+](=O)[O-])cc1	n	n	22.2	n	n	n
S=c1[nH]nc(-c2ccc(Cl)cc2)n1CCCN1CCOCC1	n	n	n	n	n	n
c1ccc(-c2ccccc2OCCN2CCOCC2)cc1	n	n	n	n	n	n
O=C(Nc1ccc2ccccc2c1)c1cccnc1	n	n	n	n	n	n
CC(C)(C)OC(=O)NCCc1n[nH]c(=S)o1	n	n	27	n	n	n
Cc1nc(SCC(=O)NCc2ccco2)c2c3c(sc2n1)CCCC3	n	n	n	n	97	n
O=C(N/N=C/c1cc(Cl)ccc1O)c1ccccc1Br	n	n	n	n	x	n
Cc1ccc(S(=O)(=O)N2CCC(=O)N(CCOC(=O)Nc3ccccc3C)CC2)cc1	n	n	19.2	x	n	n
Cc1ccc(-n2cccc2/C=C2/C(=N)N3C(=NC2=O)SN=C3S(C)(=O)=O)cc1	n	n	n	n	97.8	n
COc1ccc(C(=O)Nc2ccc(C(=O)OCC(=O)c3cccc4ccccc34)cc2)cc1	n	n	32	n	n	n
Cc1ccc(S(=O)(=O)NNC(=O)c2ccc(O)cc2)cc1	n	n	n	n	97	n
Nc1ccccc1OCP(=O)(c1ccccc1)c1ccccc1	n	n	n	n	96	n
CC1(C)CC(=O)C2=C(C1)Nc1ccccc1NC2c1ccc([N+](=O)[O-])cc1 (stereo not given)	n	n	n	n	98	x
Cc1occc1-c1nnc(SCC(=O)N2CCCCC2)o1	n	n	n	n	n	n
SMILES	A3A deaminase	APOBEC3G inh	NRP1-CendR mod	CR mimetic SO	ALR inh	M18AAP inhibitor
CCn1cnc2cc(NCc3ccc(C)cc3)ccc21	n	n	n	n	87	n
CCn1cc(C(=O)NCc2ccncc2)c(=O)c2cc(F)c(N3CCN(C(=O)c4ccco4)CC3)cc21	n	n	n	n	n	n
O=C(CCCC1=NS(=O)(=O)c2ccccc2N1)N1CCN(c2ccccc2)CC1	n	n	n	n	n	n
CCn1c(=O)cc(SCC(=O)NCc2cccnc2)c2ccccc21	n	n	n	n	n	n
CCCC(=O)NC(=S)Nc1ccccc1C(=O)OC	n	n	n	n	n	n
CC(C)(C)c1nnc2sc(SCC(=O)c3cccs3)nn2c1=O	n	n	n	n	98	n
CCn1c(-c2ccccc2)c[nH]c1=S	n	n	n	n	99.0	n
Cc1cc(=O)[nH]c2c(C)cc(S(=O)(=O)Nc3ccc(O)cc3)cc12	n	n	n	n	99	n
CN(CC(=O)N1CCCc2c1c(=O)oc1ccc(O)cc21)Cc1ccccc1	n	n	n	n	n	n
NC(=O)c1ccc(Nc2ccc([N+](=O)[O-])cc2[N+](=O)[O-])cc1	n	n	n	n	n	n
